The source of these data is PubChem BioAssay AID651910 (Vanderbilt Specialized Chemistry Center, 2012).

The test deals with Polyamine deacetylase HDAC10 (Homo sapiens) (UniProt Q969S8). Nature of the test: inhibitors of recombinant human HDAC10 – biochemical, selectivity assay for E-cadherin restoration project, profiling panel (AID 651910).

Active and inactive are the calls of the source. How the calls were made is not given here.

Sequence of Polyamine deacetylase HDAC10 (Homo sapiens) (Q969S8 whole entry, looked up): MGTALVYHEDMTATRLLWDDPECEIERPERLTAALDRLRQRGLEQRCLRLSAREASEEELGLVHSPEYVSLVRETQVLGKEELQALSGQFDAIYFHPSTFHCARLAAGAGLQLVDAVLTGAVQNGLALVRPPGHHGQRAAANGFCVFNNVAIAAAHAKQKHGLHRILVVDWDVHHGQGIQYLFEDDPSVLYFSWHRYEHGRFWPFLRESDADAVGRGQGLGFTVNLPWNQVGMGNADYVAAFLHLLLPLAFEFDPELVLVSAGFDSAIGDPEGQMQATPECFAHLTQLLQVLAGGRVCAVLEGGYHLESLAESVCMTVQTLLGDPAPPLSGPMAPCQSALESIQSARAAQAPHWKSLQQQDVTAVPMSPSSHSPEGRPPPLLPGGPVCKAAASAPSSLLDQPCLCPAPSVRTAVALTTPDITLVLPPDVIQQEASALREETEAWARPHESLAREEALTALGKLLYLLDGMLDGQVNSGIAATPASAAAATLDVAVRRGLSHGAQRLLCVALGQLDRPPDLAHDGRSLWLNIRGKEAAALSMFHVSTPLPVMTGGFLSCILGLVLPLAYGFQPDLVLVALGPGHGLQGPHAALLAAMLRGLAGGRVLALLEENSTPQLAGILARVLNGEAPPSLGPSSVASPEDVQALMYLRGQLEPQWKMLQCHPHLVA

Consider `O=C(NCCCNC(=O)c1ccc[nH]c1=O)c1cc(-c2ccccc2)on1`, for which the outcome was inactive.
